# Most compounds without a hit are left out; they make up all but 1.6% or so of the library.
# Mtb hypoxia inh: inhibitors of hypoxia-regulated fluorescent reporter in Mycobacterium tuberculosis; fluorescence inhibition, % (concentration not given with the values); AID 1159583; 0.1% of 300,000 active; M. tuberculosis hypoxia-regulated fluorescent reporter, fluorescence; in the data active = fluorescence inhibition mostly above about 23%, no sharp cut-off; inactive = mostly below about 17%
# Sa ugtP lethal: kills S. aureus RN4220 lacking UgtP; S. aureus RN4220 ugtP deletion, OD600 growth, 16 h; growth inhibition, % (test concentration not listed); 0.54% of 330,000 active; in the data active = growth inhibition above about 68%;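 note: plate controls were untreated wells for no effect and antibiotic for full effect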
# RN4220 kill: S. aureus RN4220 growth inhibition; OD600, 16 h; inhibition, % (test concentration not listed); 0.33% of 330,000 active; AID 1259311; in the data active = inhibition above about 85%;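 note: plate controls were untreated cells for no effect and reference antibiotic for full effect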
# RecA splice inh: blocks M. tuberculosis RecA intein splicing; cell-free RecA intein splicing, fluorescence; 0.75% of 290,000 active; inhibition, % (concentration not given with the values); in the data active = inhibition above about 30%;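 note: 0% = vehicle wells and 100% = reference inhibitor control wells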
# CCHFV vOTU inh: CCHFV vOTU protease inhibition; AID 651958; 0.55% of 370,000 active; inhibition, % at 11.5 µM; Pep-AMC fluorescence; in the data active = inhibition above about 30%; note: 0% = vehicle wells with enzyme and 100% = no enzyme wells
# BJeLR lethal: BJeLR cell viability loss | AID 1554 | inhibition, % (test concentration not listed) | BJeLR (HRASV12) viability, CellTiter-Glo ATP luminescence, 48 h | 0.17% of 300,000 active; in the data active = inhibition above about 50%
# * marks the source's active call; other numbers are inactive results; / = not tested or not shown; ! = not active in a repeat.
SMILES,Mtb hypoxia inh,Sa ugtP lethal,RN4220 kill,RecA splice inh,CCHFV vOTU inh,BJeLR lethal
CCC[n+]1c(C)sc2c3c(ccc21)CCCC3,10,95*,97*,12,/,/
CC(C)(C)CN1C(=O)C(=O)NCC1Cc1ccc(O)cc1 (configuration not stated),7,98*!,97*!,/,/,/
S=C(NN=Cc1ccccc1Cl)Nc1ccccc1,3,91*,-3,/,/,/
COc1cc2c(cc1OC)-c1c3c(cc4c1C(C2)N(C)CC4)OCO3 (configuration not stated),8,4,2,/,/,/
CCOC(=O)Cc1csc(NC(=O)c2c(O)c3ccccc3n(CC(C)C)c2=O)n1,20,98*,97*,-1,-2,-3
COc1nc(NC(C)C)nc(N(C#N)CN2C(=O)c3ccccc3S2(=O)=O)n1,-1,11,2,61*,-12,-12
CCOC(=O)Cc1c(C)c2c(C)nn(-c3ccccc3)c2oc1=O,7,5,5,5,6,-6
CN[C@H]1CCc2cc(OC)c(OC)c(OC)c2-c2ccc(N(C)CC(OC)OC)c(=O)cc21,1,-1,3,-1,18,53*
Nc1nc(N(Cc2ccccc2)Cc2ccccc2)nc(C(F)(F)F)n1,-8,98*,7,/,11,/
COc1cccc(NC(=O)C2CCCN2S(=O)(=O)c2cccc3cccnc23)c1 (configuration not stated),8,1,6,/,/,/
Cc1ccc(-c2cc(C(F)F)nc(N3CCC(C)CC3)n2)cc1,0,91*,-5,5,3,-13
Cc1ccc(CSc2nnc(-c3cccnc3)o2)cc1,-81,6,3,-2,/,-20
FC(F)c1nc2ccccc2[nH]1,-6,3,3,-5,-12,0
CN(CCCN1CCOCC1)C(=O)c1cc(COc2cccc(C(F)(F)F)c2)on1,-3,2,2,-6,1,-3
O=C(NC(Cc1ccccc1)C(=O)O)C(=Cc1ccco1)NC(=O)c1ccco1 (configuration not stated),4,-7,-2,/,/,/
COC(=O)CN1C(=O)C2C(c3ccc(C)o3)N3C(=O)CN(Cc4ccccn4)C(=O)[C@@]3(C)C2C1=O (some centres not stated),1,-1,5,/,/,/
CCn1cc(C(=O)NCc2ccco2)c(=O)c2cc(S(=O)(=O)N3CCC(C)CC3)ccc21,/,/,/,-1,9,7
O=S1(=O)CCOC2Cc3ccccc3C2N1Cc1ccccc1 (configuration not stated),-2,2,6,/,/,/
Fc1cccc(C=NNC(=S)Nc2ccccc2Cl)c1,1,93*,1,/,/,/
O=[N+]([O-])c1ccc(Cl)c2cccnc12,4,-3,2,/,10,13
O=[N+]([O-])c1cc(Cl)c(O)c2ncccc12,4,98*,99*,6,13,6
Cn1cnc([N+](=O)[O-])c1Sc1ncnc2nc[nH]c12,/,3,3,5,8,69*
CCCNC1CCc2nc(N)sc2C1 (configuration not stated),2,3,2,/,/,/
O=C(Nc1ccc(Cl)c(Cl)c1)C1=Cc2ccccc2OC1,-2,98*,86*,3,2,-5
CCCCN1C(=N)N([C@@H](C)CN2CCC[C@H]2CN2C(N)=NC[C@H]2CC(C)C)C[C@H]1Cc1ccccc1,/,/,/,/,16,/
SMILES,Mtb hypoxia inh,Sa ugtP lethal,RN4220 kill,RecA splice inh,CCHFV vOTU inh,BJeLR lethal
O=C(Nc1ccc(O)c2c(=O)cc(-c3ccccc3Cl)oc12)c1ccccc1Cl,12,0,-5,0,2,-16
O=C(CCl)Nc1cc(SCC(O)CO)cc([N+](=O)[O-])c1 (configuration not stated),-2,5,1,16,-6,81*
CC1(C)CC(=O)C(C=Nn2c(C(F)(F)F)nc3ccccc3c2=O)=C(O)C1,3,1,4,/,/,/
Cc1[nH]n(-c2ccccc2)c(=O)c1C(=O)c1ccc([N+](=O)[O-])cc1,13,12,17,4,7,-2
N=c1c2c(-c3ccccc3)c(-c3ccccc3)n(Cc3ccccc3)c2ncn1CCO,1,91*,-3,13,4,-11
C[C@@H]1C[C@H]2OC(=O)C3(CO3)[C@H]2[C@H](O)[C@]2(C)C(=O)C3OC3[C@@H]12 (some centres not stated),/,/,/,18,/,73*
CC(OC(=O)c1oc2ccccc2c1CSC1CCCCC1)C(=O)NC(N)=O (configuration not stated),-3,99*,-6,-1,-13,-2
CC(C)C(=O)Nc1ccc(C(=O)NCc2cccnc2)cc1,6,-9,2,-1,4,78*
OCC1OC(n2ccc3c2ncn2ncnc32)C(O)C1O (configuration not stated),/,/,/,/,10,/
Cc1ccccc1N=Nc1ccc(O)c2ncccc12,4,24,41,1,6,66*
CCN(CC)C(=O)c1ccc(/C=C/c2c[nH]c3ccccc23)[n+](C)c1,21,2,5,7,18,-12
Cn1nc(C(=O)Nc2cc(Cl)ccc2N2CCCC2)c2ccccc2c1=O,-9,100*,100*,/,-4,/
Cc1ccc(-c2csc3ncnc(N4CCN(S(=O)(=O)c5cccs5)CC4)c23)cc1,-16,98*,97*,/,/,/
CCOc1cc(C2C(C#N)=C(N)Oc3n[nH]c(CC)c32)ccc1OCCN1CCOCC1 (configuration not stated),/,7,4,50*,6,-3
O=[N+]([O-])c1ccccc1-c1cc(-c2ccccc2)cc(-c2ccccc2)[n+]1Cc1ccccc1Cl,/,98*,86*,16,4,11
COc1cc(C(O)c2nc(-c3ccc4ccccc4c3)cs2)ccc1F (configuration not stated),/,/,/,/,25,/
Cc1cccc(C)c1NC(=O)C1CCCN1S(=O)(=O)c1ccc(-c2ccc(=O)[nH]n2)s1 (configuration not stated),-10,99*,98*,-2,-1,-6
C=CCSC1=N/C(=C\c2cccnc2)C(=O)N1c1ccc(OC)cc1,9,-12,-2,-1,7,2
Cc1ccnc(Sc2ccc([N+](=O)[O-])cn2)n1,7,10,2,5,-5,-5
C=CCCC(Cc1ccc(F)cc1)C(=O)OCC1CCCN1C(=O)C(CC=C)CC(=O)NCCO (configuration not stated),7,-10,4,/,/,/
COc1cc(SSc2cc(OC)cc([N+](=O)[O-])c2N)c(N)c([N+](=O)[O-])c1,24,87*,38,-3,25,0
CC(=O)Nc1cccc(OC(=O)COc2ccc(Br)cc2)c1,1,1,-1,35*,-10,2
